# Assay outcomes as filed in PubChem.
# In the library only some 19% were active in any assay of this set; here they are far more common.
# IL-1B inflam inh = inflammasome signaling inhibition, IL-1 beta readout; 360,000 tested, 4.7% active; THP-1 LPS/ATP IL-1B secretion, AlphaLISA, 16 h; active compounds read low; activity change, % at 57.5 µM; in the data active means activity change below about -50%; inconclusive means mostly about -30% to -49%
#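 Secreted IL-1B measured by AlphaLISA bead assay after 16 h compound exposure of THP-1 cells; compounds (final up to 57.5 uM) added 1 h before LPS (250 ng/mL) and ATP (1.25 mM) stimulation; lower signal means less secretion.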
# Giardia killer = Giardia lamblia killing; Giardia lamblia trophozoite viability; AID 540267; activity change, % at 7.66 µM, hits read low; 340,000 tested, 0.15% active; in the data active means activity change below about -80%; inconclusive means between about -30% and that limit;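 further: parasites exposed to compound for two days anaerobically before the ATP read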
#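 Each well holds 100 Giardia trophozoites and compound. After two days (48 hrs) at 37 deg C in anaerobic conditions, ATP is quantified by luminescence.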
# ELG1 DNA repair = ELG1-dependent DNA repair inhibition | Potency, µM (top dose mostly 46.1 µM), usual class: inhibitors | 330,000 tested, 2.3% active | HEK293T ELG1-luciferase reporter, luminescence, 16 h; DNA damage induced by 5-fluorouridine | AID 504467; further: nearly all actives have a fitted effect of over 55% in size
#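 Cells (2,000 per well) received 5-fluorouridine plus test compound or DMSO and were incubated 16 hr at 37 °C, 5% CO2. Luciferase activity was read by luminescence 30 min after ONE-Glo addition; signal suppression marked inhibition of damage-induced ELG1 function.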
# TDP1 cell noCPT = qHTS for Inhibitors of human tyrosyl-DNA phosphodiesterase 1 (TDP1): qHTS in cells in absence of CPT; DT40 Tdp1-/- hTDP1 cells, no CPT, ATP luminescence, 48 h; Potency, µM (titrated, usually from 46.2 µM), hits mostly inhibitors; 420,000 tested, 15% active; AID 686978, 2013; further: nearly all actives have a fitted effect of over 55% in size
#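 Seeded 400 DT40-hTDP1 cells/well (vehicle DMSO, no 20 nM CPT); pinned compounds; ≥48 hr at 37 °C; CellTiter-Glo luminescence as viability measure.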
# TDP1 block = blocks human tyrosyl-DNA phosphodiesterase 1. Q9NUW8. recombinant TDP1, AlphaScreen DNA substrate cleavage. Potency, µM (titrated, usually from 130 µM), hits mostly inhibitors. 350,000 tested, 0.28% active; further: nearly all actives have a fitted effect of over 40% in size
# Target sequence (Q9NUW8 whole entry, looked up): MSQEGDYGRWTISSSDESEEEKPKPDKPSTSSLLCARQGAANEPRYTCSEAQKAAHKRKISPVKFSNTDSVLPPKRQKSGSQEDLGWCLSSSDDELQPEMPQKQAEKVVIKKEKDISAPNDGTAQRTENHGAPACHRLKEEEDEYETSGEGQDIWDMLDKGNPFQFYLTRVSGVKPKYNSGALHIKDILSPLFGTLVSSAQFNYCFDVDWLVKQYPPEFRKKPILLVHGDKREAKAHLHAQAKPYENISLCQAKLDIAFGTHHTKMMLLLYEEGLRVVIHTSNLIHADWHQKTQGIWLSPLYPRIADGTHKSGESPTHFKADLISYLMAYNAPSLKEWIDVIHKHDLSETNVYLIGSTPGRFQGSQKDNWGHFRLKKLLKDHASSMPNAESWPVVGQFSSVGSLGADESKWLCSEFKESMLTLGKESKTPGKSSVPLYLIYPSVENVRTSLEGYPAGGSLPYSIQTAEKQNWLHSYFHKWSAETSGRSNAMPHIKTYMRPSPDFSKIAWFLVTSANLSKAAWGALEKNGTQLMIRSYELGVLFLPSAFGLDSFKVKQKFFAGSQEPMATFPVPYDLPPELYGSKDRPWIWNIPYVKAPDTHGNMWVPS
#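 Compounds were preincubated with Tdp1 (1 nM final) for 15 min at room temperature before substrate (15 nM final) started a 5 min reaction; beads (10 ug/ml final) were then added for 10 min before AlphaScreen detection.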
# TDP1 cell CPT = DT40-hTDP1 cell growth loss with CPT; chicken DT40 Tdp1-/-;hTDP1 cells + 20 nM CPT, ATP luminescence, 48 h; Potency, µM (doses to about 46.2 µM), usual class: inhibitors; 420,000 tested, 12% active; further: nearly all actives have a fitted effect of over 55% in size
#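 Chicken DT40 Tdp1-/- cells complemented with human TDP1, 400 cells/well, exposed to compounds plus 20 nM camptothecin for at least 48 h at 37 C; viability read as ATP content by CellTiter-Glo luminescence.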
# Numbers stand for hits; 0 = inactive; ? = inconclusive; - = no result shown; ! = not confirmed by another sample. Unless noted, the call rests on the fitted dose curve; in most records, active means well fitted curve in the direction sought with a large enough effect; inconclusive means small, poorly fitted or top-dose-only effect, or another doubt; inactive means no such curve, though single readings can be large; an effect the other way counts as inactive or inconclusive.
SMILES,IL-1B inflam inh,Giardia killer,ELG1 DNA repair,TDP1 cell noCPT,TDP1 block,TDP1 cell CPT
COc1cc(/C=C/C(=O)NCCN2CCOCC2)cc(OC)c1OC,0,0,?,0,0,0
Cc1c(C)n(Cc2ccc(F)cc2)c2ccc(C(=O)N3CCN(c4ccc(F)cc4)CC3)cc12,-,-,-,23µM,0,21µM
CCOC(=O)c1cnc(SCc2nc(N)nc(Nc3ccc(C)cc3)n2)nc1N,-52,0,?,?,0,21µM
Cc1cccc(N2CCN(C(=O)C(C)n3nc(C)n4c(cc5occc54)c3=O)CC2)c1C (centres undefined),0,0,?,18.4µM,0,?
NC(=O)C1CC12c1ccccc1-c1ccccc12 (centres undefined),0,0,0,0,-,0
COc1ccccc1-c1noc(CCCC(=O)N2CCOCC2)n1,0,?,0,0,-,0
Cc1ccc(C(=O)COC(=O)C(C)N2C(=O)C3C4C=CC(C4)C3C2=O)cc1 (centres undefined),0,0,0,0,0,0
CCC(C)OC(=O)C1=C(C)NC(=O)CC1c1ccccc1OC (centres undefined),0,?,0,10µM,0,8.2µM
Cc1noc(C)c1S(=O)(=O)N(CC(=O)NC1CCC(C)CC1)c1ccc(C(C)C)cc1 (centres undefined),0,0,0,0,0,?
CC(C)(C)[C@H](N)C(=O)N[C@H]1CCC2C3CC=C4C[C@@H](O)CC[C@]4(C)C3CC[C@@]21C (some centres undefined),-102.2,?,?,3.66µM,0,4.61µM
CCn1c(=O)cc(OCC(=O)Nc2ccc(C)cn2)c2ccccc21,0,0,?,?,0,?
COCCCN=Cc1c(-c2ccccc2)[nH]n(-c2nc3ccccc3s2)c1=O,?,0,0,?,-,26µM
Cc1cc(C)c2nc(NC(=O)[C@@H](NC(=O)c3cccc(S(=O)(=O)N4CCOCC4)c3)C(C)C)sc2c1,0,0,0,?,0,16µM
CCOC(=O)C1=C(C)NC(SCC(=O)OC)=C(C#N)C1c1ccc(C(=O)OC)cc1 (centres undefined),0,0,0,23µM!,0,?
COc1cc(=O)n2c(c1C(=O)NC(C)c1ccco1)CCN(C(=O)c1cc(C)cc(C)c1)CC2 (centres undefined),-,-,-,0,-,0
COC(=O)c1ccc(C(=O)NC2CCCc3c2cnn3-c2ccc(C)c(C)c2)cc1 (centres undefined),0,0,0,1µM,0,1.3µM
Cc1ccc(Cn2c(=O)n(C)c(=O)c3sccc32)cc1,0,0,0,?,-,?
Cc1nnc(N2CCCC(C(=O)NCc3ccccc3)C2)c2nn(-c3ccccc3)c(C)c12 (centres undefined),-,-,-,0,0,0
CC1CCN2c3cc(Cl)ccc3CC3(C(=O)OC(C)(C)OC3=O)C2C1 (centres undefined),-,0,-,0,0,0
CCOCCCNC(=O)c1cc(Sc2ccc(C)cc2)nc2ccccc12,?,0,?,?,0,0
COc1ccccc1C(=O)Nc1ccc2ccccc2c1,0,0,-,0,-,0
O=C(Nc1ccncc1)OCc1ccccc1,0,0,0,20.6µM,-,?
C=C(C)CSc1nc2sc3c(c2c(=O)n1C1CCCCC1)CCN(C)C3,-,0,?,6.51µM,0,5.8µM
C/C=C/C(=O)OCC(=O)Nc1ccccc1Br,0,0,0,0,0,0
N#C/C(=C/c1ccccc1[N+](=O)[O-])c1nc(C2CC2)cs1,?,?,?,0,0,0
CC(CCc1ccccc1)NC(=O)c1ccc(NC(=O)c2ccccc2)cc1 (centres undefined),0,0,0,10.3µM,0,14.6µM
CC(C)C(=O)Nc1ccc2nc(SCC(=O)N3CCCC3)sc2c1,-,-,-,?,0,?
COc1ccccc1C(=O)N1CCN(c2cccc(Cl)c2)CC1,0,0,0,1.6µM,0,1.8µM
